Test results reported in ChEMBL document CHEMBL1157539, “Thousands of chemical starting points for antimalarial lead identification” (Nature, 2010).

Experiments:
Format in all cases: functional
[1] = system: Plasmodium falciparum; experiment: GSK_TCMDC: Inhibition of Plasmodium falciparum 3D7 in whole red blood cells, using parasite LDH activity as an index of growth. Test compounds present at 2uM
[2] = system: Plasmodium falciparum; experiment: GSK_TCMDC: Inhibition of Plasmodium falciparum Dd2 in whole red blood cells, using parasite LDH activity as an index of growth. Test compounds present at 2uM
[3] = system: HepG2; experiment: GSK_TCMDC: Percent inhibition of human HepG2 cell line. Test compounds present at 10uM.

| Structure (SMILES) | Inhibition [1] [%] | Inhibition [2] [%] | Inhibition [3] [%] |
| --- | --- | --- | --- |
| CCN(CC)CCN(Cc1ccc(-c2ccc(C(F)(F)F)cc2)cc1)C(=O)Cn1c(CCc2cccc(F)c2F)nc(=O)c2cccnc21.O=C(O)C(O)C(O)C(=O)O | 100 | 89 | 75 |
| Cc1cc(F)ccc1[C@H]1CNCCN1C(=O)N(C)C(C)(C)c1cc(C(F)(F)F)cc(C(F)(F)F)c1.Cl | 100 | 100 | 24 |
| O=C1C(c2ccccc2)=C(Nc2ccc(OC(F)(F)F)cc2)c2ccccc21 | 96 | 96 | 18 |
| COc1ccccc1-c1cccc(Nc2c(Nc3ccc(Cl)cc3)c(=O)c2=O)c1 | 81 | 47 | 20 |
| O=C(Nc1ccc(CN2CCOCC2)cc1)c1ccc(-c2ccc(Br)cc2)o1 | 92 | 0 | 3 |
| CNc1ccc(CNCc2cccc(-c3ccc(-c4nc5ccccc5[nH]4)s3)c2)cc1.O=C(O)C(F)(F)F | 100 | 77 | 15 |
| Cl.Nc1c2ccccc2nc2cc([N+](=O)[O-])ccc12 | 98 | 26 | 92 |
| Cc1sc2cc(Cl)cc(Cl)c2c1S(=O)(=O)Nc1ccc2nccc(N3CCNCC3)c2c1.Cl | 100 | 99 | 24 |
| O=C(Nc1ccc2c(c1)CCC2)N[C@H]1CCN(Cc2ccc(OCCCN3CCCCC3)cc2)C1 | 96 | 0 | 9 |
| Cl.FC(F)(F)c1cc(Nc2ncnc3ccc(Br)cc23)ccc1OCc1ccccc1 | 87 | 9 | 12 |
| COc1ccc(Nc2nc(NCc3ccc(-n4ccnc4)cc3)cc(-c3ccc(OC)cc3)n2)cc1 | 96 | 25 | 8 |
| Br.CCOc1ccc(CCCON2C(=N)N=C(N)NC2(C)C)cc1 | 93 | 93 | 65 |
| CN(C)CCOc1ccc2c(c1)OC(C)(C)C=C2c1cccc2ccccc12.Cl | 95 | 48 | 66 |
| O=C(Nc1ccc(Cl)c(Cl)c1)Nc1ccccc1N1CCNCC1.O=C(O)C(F)(F)F | 100 | 22 | 17 |
| Cl.O=C(O)CNCC(O)c1ccccc1 (configuration not stated) | 96 | 0 | 7 |
| CCN(CC)C(=O)C(=O)c1c[nH]c2ccc(Cl)cc12 | 96 | 96 | 1 |
| CCNC(=O)N[C@@H]1CN[C@@H](C#Cc2cc3c(Nc4ccc(OCc5cccc(F)c5)c(Cl)c4)ncnc3s2)C1 | 85 | 27 | 0 |
| Cc1ccc(NC(=O)c2ccc(CN3CCCN(CC4CCCCC4)CC3)cc2)cc1.O=C(O)C(F)(F)F | 93 | 42 | 41 |
| O=C(/C=C/c1ccc(Cl)c(Cl)c1)NCCCCCN1CCC(C(=O)Nc2ccc(Cl)cc2)CC1 | 100 | 0 | 42 |
| CC(C)(C)c1ccc(CN(C[C@@H](O)CNS(=O)(=O)c2cc(Cl)cc(Cl)c2)C(C)(C)C)cc1.Cl | 98 | 94 | 74 |

| Structure (SMILES) | Inhibition [1] [%] | Inhibition [2] [%] | Inhibition [3] [%] |
| --- | --- | --- | --- |
| COc1cc(NCCCNCC2c3ccccc3Oc3ccccc32)nc2ccccc12.O=C(O)C(F)(F)F | 99 | 66 | 99 |
| O=C(/C=C/c1ccc(C(F)(F)F)cc1)NCCCCCN1CCCN(C(=O)Nc2cccc(Cl)c2)CC1 | 92 | 3 | 16 |
| FC(F)(F)c1cccc(CNC2CCN(CC3CCCCC3)CC2)c1.O=C(O)C(F)(F)F | 100 | 12 | 0 |
| CCOC(=O)c1ccc(NC(=O)N(Cc2ccc(-c3cccc(CN4CCNCC4)c3)cc2)C2CCN(Cc3ccccc3)CC2)cc1.O=C(O)C(F)(F)F | 100 | 55 | 19 |
| CC(C)Nc1cc(C(=O)N[C@@H](Cc2ccccc2)[C@H](O)CNC2CCCCC2)cc(N2CCCCS2(=O)=O)c1.O=CO | 98 | 98 | 9 |
| CCc1ccc(NC(=O)c2cccc(CN3CCCN(Cc4ccc(OC)cc4)CC3)c2)cc1.O=C(O)C(F)(F)F | 97 | 0 | 35 |
| O=C(Nc1ccc2ccccc2c1)N1CCC(NCc2cccc([N+](=O)[O-])c2)CC1.O=C(O)C(F)(F)F | 98 | 0 | 0 |
| CCOc1cc(Cc2cnc(N)nc2N)cc(OCC)c1-n1cccc1 [EPIROPRIM] | 98 | 0 | 0 |
| c1ccc(-c2n[nH]cc2Nc2ccnc3ccccc23)nc1 | 100 | 98 | 36 |
| O=C(Nc1ccc(Cn2ncc(N3CCCNCC3)c(Cl)c2=O)cc1)Nc1cccc(SC(F)(F)F)c1.O=C(O)C(F)(F)F | 92 | 33 | 12 |
| O=C(c1cc(OC(F)(F)F)ccc1O)N1CCN(c2ccccc2)CC1 | 88 | 1 | 0 |
| CC(C)c1ccc(NC(=O)c2ccc(C(=O)NCC3CCN(CC4CCCCC4)CC3)cc2)cc1.O=C(O)C(F)(F)F | 92 | 18 | 26 |
| O=C(Nc1ccc(Cl)cc1)c1cccc(S(=O)(=O)NC2CCN(CC3CCCCC3)CC2)c1.O=C(O)C(F)(F)F | 92 | 11 | 67 |
| O=C(O)C(F)(F)F.O=S(=O)(NCCN1CCCC1)c1ccc(-c2ccc(CNCc3ccccc3)cc2)cc1 | 99 | 28 | 47 |
| CCNc1cc(C(=O)N[C@@H](Cc2ccccc2)[C@H](O)CNC(C)Cc2cccc(Cl)c2)cc(N2CCCCS2(=O)=O)c1.Cl (some centres not stated) | 98 | 77 | 0 |
| O=C(Nc1nc2cc(S(=O)(=O)NCCc3cccc(F)c3)ccc2n1CCCn1ccnc1)c1ccc(Cl)cc1.O=C(O)C(F)(F)F | 90 | 8 | 0 |
| Cc1cccc(CN2CCC(CNC(=O)c3cc4c(-c5ccccc5F)nn(C)c4s3)CC2)c1 | 85 | 15 | 18 |
| O=C(NCC(c1ccc(C(F)(F)F)cc1)N1CCCC1)c1cc(-c2ccncc2)c(-c2cccc(O)c2)o1.O=C(O)C(F)(F)F (configuration not stated) | 95 | 53 | 9 |
| COc1ccc(Nc2ncc3c(-c4cccc(NC(=O)Cc5ccc(F)cc5)c4)c[nH]c3n2)cc1OC | 100 | 90 | 21 |
| Cc1ccccc1C1CCN(C2CCC(NC(=O)/C=C/c3ccc(Cl)cc3)CC2)CC1 (configuration not stated) | 99 | 25 | 78 |

| Structure (SMILES) | Inhibition [1] [%] | Inhibition [2] [%] | Inhibition [3] [%] |
| --- | --- | --- | --- |
| COc1ccc(C=NN=c2cc(C)[nH]c3ccccc23)c(OC)c1 | 100 | 94 | 24 |
| CC(C)(C)OC(=O)NCc1ccc(Nc2nnc(-c3cccc(C(=O)NCc4cc(C(F)(F)F)cc(C(F)(F)F)c4)c3)o2)cc1 | 90 | 13 | 4 |
| COc1cc(CN/C(=N/c2ccc(-c3ccccc3)cc2)Nc2ccc(C#N)cc2O)cc(OC)c1 | 95 | 64 | 0 |
| Cc1[nH]c(C)c(-c2cccc(-c3ccc(OC(F)(F)F)cc3)c2)c(=O)c1Br | 97 | 96 | 45 |
| Cc1nc2ccc(Nc3nccc(-c4c(-c5cccc(NC(=O)c6c(F)cccc6F)c5)nn5ccccc45)n3)cc2nc1C | 91 | 45 | 55 |
| Cc1nnc(-c2cccc(Nc3ccnc4cc(-c5nccs5)ccc34)c2)o1.Cl | 95 | 89 | 38 |
| O=[N+]([O-])c1ccc(N/C(=N\c2ccccc2Br)NC2CCCc3ccccc32)c(O)c1 (configuration not stated) | 98 | 89 | 0 |
| CCC1(C)CC(CCNCc2ccccc2O)(c2ccccc2OC)CCO1.Cl (configuration not stated) | 94 | 93 | 10 |
| Cc1ccccc1C1CCN(C2CCC(NC(=O)/C=C/c3cccc(Cl)c3F)CC2)CC1 (configuration not stated) | 100 | 37 | 87 |
| COc1cc(C)c(C(O)CNC(C)CCc2ccccc2)cc1C.Cl (configuration not stated) | 98 | 98 | 1 |
| COc1ccccc1CCNc1nc(C)cc(N[C@@H](Cc2ccccc2)C(=O)Nc2ccccc2)n1.O=C(O)C(F)(F)F | 100 | 86 | 30 |
| COc1ccccc1C(=O)Nc1ccc(Nc2nc(C)cc(N3CCOCC3)n2)cc1 | 98 | 22 | 28 |
| CCn1c(-c2nc(-c3ccnc(N4CCN(C)CC4)c3)cnc2N)nc2cc(S(C)(=O)=O)ccc21 | 100 | 76 | 44 |
| CN(C)C(=O)CC(=O)NCc1c(Cl)cccc1Cl | 95 | 2 | 2 |
| CCc1ccc(NC(=O)N(CCCn2ccnc2)Cc2csc(-c3ccc(CNCc4ccccc4)cc3)n2)cc1.O=C(O)C(F)(F)F | 100 | 39 | 9 |
| CC(C)(C)c1nn(-c2ccc(Cl)cc2)c2[nH]c(=O)c(CNC3CCCC3)cc12 | 99 | 99 | 0 |
| O=c1cc(NCCCNCc2[nH]c3cc(Cl)ccc3c2Cl)[nH]c2ccccc12 | 91 | 1 | 5 |
| CCOC(=O)c1ccc(N=C2SC(=Cc3cc(Br)ccc3O)C(=O)N2C)cc1 | 99 | 96 | 0 |
| CCC(C)CN1CCN(c2ccc(NC(=O)c3cccs3)cc2)CC1C.O=C(O)C(F)(F)F (configuration not stated) | 94 | 94 | 0 |
